Here are results for 22 molecules from article PMC12136788.

Residue numbers refer to the chain shown, from its start. In all, about 24,000 sequences were measured (“enrichment r”: median about 0.99, highest 2% from about 3.7 on). For the sample, the highest values were picked, then their nearest neighbours and some sequences at random.

To fix the notation:
T1: UNK ZnF1-3 (human, UniProt Q9C0B0 31-174)
T1 sequence: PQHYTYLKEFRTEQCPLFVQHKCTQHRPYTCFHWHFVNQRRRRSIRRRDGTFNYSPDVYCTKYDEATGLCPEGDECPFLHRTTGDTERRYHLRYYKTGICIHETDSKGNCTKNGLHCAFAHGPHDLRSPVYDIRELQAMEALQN

B1: 12963335_12971236_673_CDS_ENSG00000085415_ENST00000262124|human|control|control (ssRNA)
RNA: GGGAGUUCUACAGUCCGACGAUCAUAUUCAAAAAUCUGAACCUUGGCCAUUGCGUUGGGGCUACUGUCAUCACUUCCUACGGCGAUCAUGGGGGAAUGAGCACGAGAGCUUGAAGGGUUCCAAGAAAUACAACUACAGCUUAGCAACAGAGGAUUGAGCAUCA
B2: chr1:154966221:154966222:+_ENSMUSG00000042751_ENSMUST00000043313|mus_mus|FALSE|FALSE (ssRNA)
RNA: GGGAGUUCUACAGUCCGACGAUCUGCAACUCGAAUGCAGUUUUUAUUGAGUUGACUUCCAUAAAGCAAAUCUCACUCUUAAAUUAGCAGAUAUGAUUUUUUAAAAAAUUAAAAAAAAAAAAGCUUCCUCCUCCCCAUUCCAACCAACAGAGGAUUGAGCAUCA
B3: chr16:67134085:67134086:+_ENSG00000067955_ENST00000412916|hu_mus|FALSE|FALSE (ssRNA)
RNA: GGGAGUUCUACAGUCCGACGAUCGAAUUGACCAUGUCAGUUUUUAAAAUUUUCUAAAAUAAUGCCAUUUUAUGAUAAAAUACAUUUUUGCAAAAAUUCAGAAAUGUAGUAACAUUUAAUGAAUACGACCACGGAAAGUAUUGUCAACAGAGGAUUGAGCAUCA
B4: chr16:67134085:67134086:+_ENSG00000067955_ENST00000412916|hu_hu|FALSE|FALSE (ssRNA)
RNA: GGGAGUUCUACAGUCCGACGAUCCUGAAUUGACUGUGUCAGUUUUUCACCCUUUAAAAUAAUGCCAUUUAAUGAUAAAAUACAUUUUUCAAAAAUUCAGAAAUGUAGUAACAUUUAAUAAAUGUGACCAUGAAAAAUAUUUGUCAACAGAGGAUUGAGCAUCA
B5: chr5:6374476:6374477:-_ENSG00000133398_ENST00000255764|hu_mus|FALSE|FALSE (ssRNA)
RNA: GGGAGUUCUACAGUCCGACGAUCUAGGCUUUUAAAUUUCUUCAUUGUGUCGAUCUUGCCCUUGACUUGCUCGUUUUUAGCUAGAGCCCUCUCCAGGCAUUCUUUGGUGUAGAGCUGGGGAUUCCGACCUUGAUCAAUGUAUUCCAACAGAGGAUUGAGCAUCA
B6: 117884203_117884323_1758_3pUTR_ENSG00000047932_ENST00000052569|human|control|control (ssRNA)
RNA: GGGAGUUCUACAGUCCGACGAUCAAAUUGCUUUACAUGCAAUAGCUAAUUAUGGUCUACCACAGAAAACAGGGUGUUUUAUGCAUUGAGAAUUGUUCACAUGAAGCCCUGAGGUACCCGCCUUUCAUUUAGGCAACAAACAGCCAACAGAGGAUUGAGCAUCA
B7: 48376308_48376428_337_CDS_ENSMUSG00000031558_ENSMUST00000170109|mouse|control|control (ssRNA)
RNA: GGGAGUUCUACAGUCCGACGAUCGGGCACACUGCGCAGUGCCAGCCCAUGACAGUCCACCGUGCUGCCUGAACAGGAGCACUGGGCCGGGCACGCCUGCGGCGCCACCUUGUUCAAGAUCGACAACACUAACCCCAGCGAUAGCAACAGAGGAUUGAGCAUCA
B8: chr8:13147844:13147845:+_ENSMUSG00000031446_ENSMUST00000016680|mus_mus|FALSE|FALSE (ssRNA)
RNA: GGGAGUUCUACAGUCCGACGAUCAAUAUUAACAAUUUGUAGACACAAUGAACUUAAAAAUAAGAAGUAGAAAUAGAAAUCUAUUUGGUCUUUCAGAGACCACAUCAUAGAACUCAUAAAUGAAAAUGUACAAAUAUAGAAAUGCAACAGAGGAUUGAGCAUCA
B9: chr16:57153313:57153314:+_ENSMUSG00000022752_ENSMUST00000166897|mus_mus|FALSE|FALSE (ssRNA)
RNA: GGGAGUUCUACAGUCCGACGAUCCAAAAAAAAUUAAAAAGGAUUAAUUGAAUACAAAAGAAGUAUAUUUUACAGCACUUACUAUGUUAAAAACUAACAUACUAUAAAAUACUCACAUAUUAUACAAACAGCUAUAAAAAAACACAACAGAGGAUUGAGCAUCA
B10: chr1:60041781:60041782:+_ENSMUSG00000041040_ENSMUST00000036540|mus_hu|FALSE|FALSE (ssRNA)
RNA: GGGAGUUCUACAGUCCGACGAUCAAGUUUACAAUAGUAAAGUAAAUGCAGUAGUGGCAAAUUUUCUUUUAUUUUCCUUCACAAAAGAAAAUCUUUAUAACCCAGUCCUAGUCUUGGACAUAGUGAAAGCUAUAAAUUCUGACUCAACAGAGGAUUGAGCAUCA
B11: chr4:154931852:154931853:+_ENSMUSG00000029064_ENSMUST00000030940|mus_mus|FALSE|FALSE (ssRNA)
RNA: GGGAGUUCUACAGUCCGACGAUCUUUUAUUGUAGUAUUUCCUUUUAAAAUUGGACCAACCCAAAACAAAAUGAAACCAAAAAAACAAAAACAAAACAAAAUAACAAAAUAAACCAAAAACAAUGGCCCCAGAAAAAAUGCACACAACAGAGGAUUGAGCAUCA
B12: chr14:102516957:102516958:+_ENSG00000197102_ENST00000360184|hu_hu|FALSE|FALSE (ssRNA)
RNA: GGGAGUUCUACAGUCCGACGAUCAGCUCAGACCUUCCAAAUAUUUUAAAAAUGAAUAAAUGUUAAAUACCAACUUUCACUAUUACAGAAAGGGGCAGCUAGAAAAGUUUACUCUGUGCACAAGACUGCGACACCCCGCUCGUACAACAGAGGAUUGAGCAUCA
B13: chr5:92873050:92873051:-_ENSMUSG00000029426_ENSMUST00000031377|mus_hu|motif|central (ssRNA)
RNA: GGGAGUUCUACAGUCCGACGAUCCAGCACCCAACAACAACAAAAUUACUAUACAAGGGUUUAUUAAAUACUUGCGGGACACAUAAAAGAACAAUUUCAGAGCCCACAUGAUUUUAUAAAGCUUAAUGGCCAGCCAUGUCAGCCCAACAGAGGAUUGAGCAUCA
B14: chr5:92873050:92873051:-_ENSMUSG00000029426_ENSMUST00000031377|mus_hu|FALSE|FALSE (ssRNA)
RNA: B13 RNA with G75U, G76A
B15: chr7:126859785:126859786:-_ENSMUSG00000030942_ENSMUST00000033236|mus_hu|FALSE|FALSE (ssRNA)
RNA: GGGAGUUCUACAGUCCGACGAUCUAUAUUACACACAAAUGUUAAAAAAAAAAAAAAAAAACAGACAUAAACAAGAAAAUCACAAAAGUACAAAAACUUCACUAAACAAUUCACUUCUAACCUACAUGAUCCACAUUUUUGCAACAACAGAGGAUUGAGCAUCA
B16: chr16:57153313:57153314:+_ENSMUSG00000022752_ENSMUST00000166897|mus_mus|motif|central (ssRNA)
RNA: B9 RNA with U82G, A83G
B17: 57609423_57609543_1342_3pUTR_ENSG00000101166_ENST00000355937|human|control|control (ssRNA)
RNA: GGGAGUUCUACAGUCCGACGAUCACUAAGUUACAAAACUUGGGCAAAUCAAUACAGUACUCUUUUAUAAUGAAACCAUACUUUUGUUGGAGUCAUGUUACUUUAGUGAUAAUUUUCACUCCAAAAAUAUUUAAGUACCAAAUCCAACAGAGGAUUGAGCAUCA
B18: chr5:40767622:40767623:-_ENSG00000132356_ENST00000397128|hu_mus|hu_hu_hu_mus_False|38_48 (ssRNA)
RNA: GGGAGUUCUACAGUCCGACGAUCAUCUUUUAUUGCGGCCCUCUUCAUGGGAUCCACCUGCAGCAUAUGUUUCAAAAGGCUGAUUACAGAAGGAUUUAAAUAUUGAGGGGUAUAAAAGAUCCCAUCACAUAUCUUCUUAAAAAGCAACAGAGGAUUGAGCAUCA
B19: chr15:63448706:63448707:-_ENSG00000185088_ENST00000411926|hu_hu|FALSE|FALSE (ssRNA)
RNA: GGGAGUUCUACAGUCCGACGAUCUGAUCUUGUAGCAACCUGGACAUUUUACAUCCAUAAAGUAAGAAUUUGGACUUUGUACUAGGCGUUUCUUUUUAUGUUUUUUCUUUUCCUCUUCCAAGGACGGAUGUAGUAAAUCUCUAGCAACAGAGGAUUGAGCAUCA
B20: chr15:51674161:51674162:-_ENSMUSG00000022312_ENSMUST00000022925|mus_mus|motif|central (ssRNA)
RNA: GGGAGUUCUACAGUCCGACGAUCCUGAACAACCUCAGUGCCUUGUCCUUCUUCUUGAUAAUGUUUGAUUAUCUUUAAUACGGCCAGGCCGUCGAUCUGCACCUGCUUCACGGCCGAAUCUCCGGAGCCGCCUUUGCCUUUGCCCAACAGAGGAUUGAGCAUCA
B21: 109540647_109541272_703_CDS_ENSG00000076248_ENST00000242576|human|control|control (ssRNA)
RNA: GGGAGUUCUACAGUCCGACGAUCACGAACCGUGAGGACAGCGUUGAGAAGGAGAACACCUUGCUUGGCCCACCCAGAUAAAUCUCCAUGGCCAGGAUGAACAAAAUCCUCUAUGUCUGUAGACAACUCUUUAUAAAUGUUCUCCAACAGAGGAUUGAGCAUCA
B22: chr20:52835626:52835627:+_ENSG00000101132_ENST00000441080|hu_mus|FALSE|FALSE (ssRNA)
RNA: GGGAGUUCUACAGUCCGACGAUCUGCCUCGAGGUUUAUGUUGCUGCCAAAUUUCGCGUAUAGCUGCACCUUCAGGUCGGCUAACACCCGCUGGAUGGACGCCACUCUGGACUCUAAGGCAUCAAUCUCUUCUUGCAAAGUUUUCAACAGAGGAUUGAGCAUCA

The target in the assay is T1, UNK ZnF1-3. The assay can be described thus: nsRBNS (natural sequence RNA bind-n-seq); RBNS binding buffer (assumed for nsRBNS): 25 mM Tris pH 7.5, 150 mM KCl, 3 mM MgCl2, 0.01% Triton X-100, 500 ug/ml BSA, 20 U/ml SUPERase-In, 4 C; UNK is unkempt and MSI1 is Musashi-1; names of the RNAs are library labels; protein concentration not given here; high values mean tight binding.
Regarding B1, the binding signal came out at 2.14 enrichment R.
Then B2, with 3.32 enrichment R; and B3, with 4.09 enrichment R.
B4 displayed a binding signal of 0.889 enrichment R.
The value for B5 was 0.465 enrichment R.
Then B6, with 1.15 enrichment R; and B7, with 0.634 enrichment R; and B8, with 3.41 enrichment R.
The value for B9 was 11.1 enrichment R.
In turn, B10 yielded a binding signal of 0.593 enrichment R.
The value for B11 was 3.7 enrichment R.
The value for B12 was 3.32 enrichment R; that for B13 was 4.28 enrichment R; that for B14 was 3.35 enrichment R.
B15 gave a binding signal of 10.5 enrichment R.
Then B16, with 3.65 enrichment R.
The value for B17 was 0.487 enrichment R; that for B18 was 1.64 enrichment R.
B19: the binding signal was determined as 0.655 enrichment R.
The molecule B20 showed a binding signal of 0.51 enrichment R.
Then B21, with 1.34 enrichment R.
The value for B22 was 0.762 enrichment R.
